Measured values from the supplement of paper PMC6555819.

System: PPARg:RXRa (NR concentration 180 nM, RXRa partner concentration 90 nM)
Experiment: PBM binding z-score (relative to random genomic background probes); higher = stronger binding; sequences stand for … in GC…GCGATTGACAGCGTAGAATGAAGG
Summary of the method: (§1)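 On custom Agilent 4×180K arrays, double-stranded probes with 34-nt variable regions carried direct-repeat seeds, single-nucleotide variants, half-site ablations or random human genomic background. Ligand-free nuclear receptor dimers were applied for 1 h, and binding was read with antibodies against each partner (one per run). Binding z-scores come from regression-normalized fluorescence, with the random background probes as reference.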

Sequence	PBM binding z-score
CGTCCAAGGTCAAAGGTCAGGGAAGAGATGACGG	11
TAGCCTAGGTTATGCGGGCCAGTATAGTGTCGGC	0.00764
TCAGATAGGTAAAGGTGAAAGTCGAACGATATGA	2.56
CAAAATAGGTCAAGGTCAAAGTCGGTTTGTGCCA	8.81
CCTACTGGGCCAAGGTCTTTGATCAGTCAAAGCA	0.806
AGTCAAATTTCACTAGGTAACGTAAGATTCAGCT	0.5
CGTCCAAGGTCAAGGTCACTGAAAGAGACTCGAA	7.36
CGTCCAAGCTCAGCAGGTCAGTGAAAGCGACGTG	-0.464

System: PPARg:RXRa 270nM:90nM, anti-RXR (NR concentration 270 nM, RXRa partner concentration 90 nM)
Experiment: as above
Summary of the method: as §1

Sequence	PBM binding z-score
TATACAGGGTCAAAGGGCAGAGTACGAATGTCGA	8.53
CGTCCAAGGTCAAAGGTCAGGGAAGAGATGACGG	9.03
CAAACTAGGTCACCGGAAGGTCAAAGTTCGCATG	8.11
TAGCCTAGGTTATGCGGGCCAGTATAGTGTCGGC	-0.446
CCTACTGGGCCAAAAAGGCCATTGATGCCGATAA	0.7
CGAACTAGGTCAAAGGCCAGTGAAAGGCGACGTA	9.43
ATCTCTAGGTTAAAGTTCAGTGAATCCCGAGGAT	8.62
CCGACTGGGGCAAAGGTTACGATACTCAGTACGA	9.56
ACTCGGAGGACAGAGGTCAGAGCTACGCCAGTGA	4.96
CAAACTAGGTCACAGAGGTCAAAGTTCGTGCGTA	8.37
CCAGACAGGTGAAAGGTCACTCAGTCTGGTACGC	8.84
CAATCTAGGTCACAGAGGTCAAAGTCCGTGCGTA	8.69
ACTAGCAGGTCAAGGGTCACTCAAGATTAGTCCG	9.23
CATACACGGTCAGCTAGGCCAGAGTAGGGACGGC	-0.257
GCTTCCGGGTCAAAGGTTATAGCATGAATAGAAT	9.9
TCAGATAGGTAAAGGTGAAAGTCGAACGATATGA	3.99
ATATGTAGGTCAGGGTCATTCAGAAAGTAGGGAA	7.66
CTAACTAGGTCACCGGAAGGTCAAAGTCCGCATG	8.19
CGTCCAAGGTCAGCAGGTGAGTGAAAGCGACGTG	3.7
TCTAGTAGGTCACGGAGGTCACACACGACGGGTA	8.31

Sequence	PBM binding z-score
TCATATAGGTAATAAAGGTGAAAGTCGGCATCTA	4.44
CAAAATAGGTCAAGGTCAAAGTCGGTTTGTGCCA	7.46
CGTCCAAGGTCAGCAGGTCAGAGAAAGCGACGTG	5.15
CGTCCAAGGTCAAAGGTCACTGAAGAGATGACGG	9.43
TCTAGTTGGTCACGGAGGTCACACGCGACGGGTA	4.08
TCATATAGGTTAAAGGTGAAAGTCGGTGTGGTAA	9.55
CAAACTAGGTCACGAGGTCAAAGTCCGCTTCCCG	8.27
CCTACTGGGCCAAGGTCTTTGATCAGTCAAAGCA	1.32
CGTCCAAGGTCAATGCTAGCTCAGTGAAAGCATT	4
CCTAGTGGGCCAAAGGTCATTGATTCCAATGCTC	10.7
CCTGCTAGGTCAAGGGTCAGCTAAAGCAGCTCGC	8.48
AGTCAAATTTCACTAGGTAACGTAAGATTCAGCT	0.334
ACTCGGAGGGCAAAGGTCAGAGCTACGCCAGTGA	8.48
GATACAGGGTCAGCTAGAGGTCAGAGTATGGAAA	5.22
AGAATGGGGTTAAGATCAGGGAAACAGAATACAT	4.5
TCATATAGGTAATCAGGTGAAAGTCCGTAAGTTA	4.24
CGTCCAAGGTCAAGGTCACTGAAAGAGACTCGAA	6.98
CGTCCAAGCTCAGCAGGTCAGTGAAAGCGACGTG	-0.756
CGAACTAGGTCAAAGGACACTGAAAGGCGACGTA	8.98

System: PPARg:RXRa 30nM:10nM, anti-RXR (NR concentration 30 nM, RXRa partner concentration 10 nM)
Experiment: as above
Summary of the method: as §1

Sequence	PBM binding z-score
TATACAGGGTCAAAGGGCAGAGTACGAATGTCGA	7.25
CGTCCAAGGTCAAAGGTCAGGGAAGAGATGACGG	8.32
CAAACTAGGTCACCGGAAGGTCAAAGTTCGCATG	6.06
TAGCCTAGGTTATGCGGGCCAGTATAGTGTCGGC	-0.658
CCTACTGGGCCAAAAAGGCCATTGATGCCGATAA	-0.443
CGAACTAGGTCAAAGGCCAGTGAAAGGCGACGTA	9.62
ATCTCTAGGTTAAAGTTCAGTGAATCCCGAGGAT	8.86
CCGACTGGGGCAAAGGTTACGATACTCAGTACGA	9.53
ACTCGGAGGACAGAGGTCAGAGCTACGCCAGTGA	2.62
CAAACTAGGTCACAGAGGTCAAAGTTCGTGCGTA	6.72
CCAGACAGGTGAAAGGTCACTCAGTCTGGTACGC	7.76
CAATCTAGGTCACAGAGGTCAAAGTCCGTGCGTA	7.34
ACTAGCAGGTCAAGGGTCACTCAAGATTAGTCCG	8.21
CATACACGGTCAGCTAGGCCAGAGTAGGGACGGC	-0.34
GCTTCCGGGTCAAAGGTTATAGCATGAATAGAAT	10.7
TCAGATAGGTAAAGGTGAAAGTCGAACGATATGA	4.4
ATATGTAGGTCAGGGTCATTCAGAAAGTAGGGAA	6.11
CTAACTAGGTCACCGGAAGGTCAAAGTCCGCATG	6.41
CGTCCAAGGTCAGCAGGTGAGTGAAAGCGACGTG	0.511
TCTAGTAGGTCACGGAGGTCACACACGACGGGTA	6.89

Sequence	PBM binding z-score
TCATATAGGTAATAAAGGTGAAAGTCGGCATCTA	4.71
CAAAATAGGTCAAGGTCAAAGTCGGTTTGTGCCA	5.59
CGTCCAAGGTCAGCAGGTCAGAGAAAGCGACGTG	1.61
CGTCCAAGGTCAAAGGTCACTGAAGAGATGACGG	11
TCTAGTTGGTCACGGAGGTCACACGCGACGGGTA	3.3
TCATATAGGTTAAAGGTGAAAGTCGGTGTGGTAA	10.5
CAAACTAGGTCACGAGGTCAAAGTCCGCTTCCCG	7.29
CCTACTGGGCCAAGGTCTTTGATCAGTCAAAGCA	0.0343
CGTCCAAGGTCAATGCTAGCTCAGTGAAAGCATT	0.365
CCTAGTGGGCCAAAGGTCATTGATTCCAATGCTC	13.5
CCTGCTAGGTCAAGGGTCAGCTAAAGCAGCTCGC	7.78
AGTCAAATTTCACTAGGTAACGTAAGATTCAGCT	0.197
ACTCGGAGGGCAAAGGTCAGAGCTACGCCAGTGA	8.91
GATACAGGGTCAGCTAGAGGTCAGAGTATGGAAA	1.99
AGAATGGGGTTAAGATCAGGGAAACAGAATACAT	2.12
TCATATAGGTAATCAGGTGAAAGTCCGTAAGTTA	4.28
CGTCCAAGGTCAAGGTCACTGAAAGAGACTCGAA	4.14
CGTCCAAGCTCAGCAGGTCAGTGAAAGCGACGTG	-1.14
CGAACTAGGTCAAAGGACACTGAAAGGCGACGTA	10.1
